40 compounds from PubChem BioAssay (NCI) can be followed below.

The panel holds about 83,000 compounds, 20% with a hit somewhere; the sample as a whole holds those more often.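 The endpoint reported here, percent growth, reads 100 for growth as untreated, 0 for no net growth and -100 for all cells dead.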 A number with no mark means an inactive call. Active and inactive are the calls of the source.

For this test, the system named is A498 renal. The test is described as follows: NCI-60 one-dose screen, 48 h (100 = growth as untreated, 0 = no growth, -100 = all killed). The note with it: 10 µM unless noted. The method, then:
Growth inhibition of the A498 human tumor cell line is measured as a screen for anti-cancer activity. Cells are grown in 96 well plates and exposed to the test compound for 48 hours. Compounds are tested at a single concentration, which is 10^-5 M for most compounds. The reported endpoint is percent growth (GI% or GIPRCNT), where numbers from 0 - 100% represent growth inhibition, and numbers from -100% - 0 represent cell death. For example, a value of 40 represents 60% growth inhibition. A value of 0 means no net growth occurred over the course of the experiment. A value of -40 indicates 40% of cells at the beginning of the experiment died by the end of the experiment. A value of -100 means all cells are dead at the end of the experiment.
NCI-60 Human Tumor Cell Lines Screen was performed using the standard one-dose NCI protocol, which is described in more detail at https://dtp.cancer.gov/discovery_development/nci-60/default.htm.
Compounds with GIPRCNT values below 10 were considered active. Activity score was based on GIPRCNT using the following formula: […]
Score is 0 for GIPRCNT values of 100 or above, 50 for GIPRCNT values of 0, and 100 for GIPRCNT values of -100.
For the compound `CCCCCCCCCCCCCCCCCCOc1ccccc1CC(=O)OCC[N+](CC)(CC)CC`, the growth was 65.9%.

With `O=C(Nc1c2ccccc2nc2ccccc12)c1ccccc1CN1C(=O)c2ccccc2C1=O`, the growth is -18.9% (active).

As to `O=C1c2ccccc2NC(n2sc3ccccc3c2=O)N1c1ccccc1` (stereo not given), the growth is 89.2%.

Regarding `CCN(CC)CCNC(=O)c1cn2ncnc(Oc3ccc(NC(=O)Nc4ccc(Cl)c(C(F)(F)F)c4)cc3)c2c1C`, the growth is -6.51% (active).

As to `CCCCCCCCCCCCCCCCCC1OCC(COC(=O)O[C@]2(CC)C(=O)OCc3c2cc2n(c3=O)Cc3cc4ccccc4nc3-2)O1` (stereo not given in full), the growth was 88.6%.

Regarding `COc1cc(CNS(=O)(=O)c2ccc(C)cc2)ccc1OCc1cn(-c2ccccc2)nn1`, the growth was 59%.

As to `O=C(Nc1ccc(Cl)cc1F)c1ccccc1O`, the growth was -21.8% (active).

Take `CCCCCCCCCCCCCCCCCCOc1ccccc1CCCOP(=O)(O)OCC[N+](C)(C)C`: the growth is 54.1%.

For `Cc1nc2ccccc2n1-c1ncnc2c1CC(C)c1ccccc1N2C` (stereo not given), the growth is 70.4%.

In the case of `Cn1cc(-c2cc3ncnc(Nc4ccc(CC(=O)Nc5cc(C(C)(C)C)nn5C)cc4)c3s2)cn1`, the growth was -7.97% (active).

Consider `COc1cc(C(=O)/C=C/c2c(Cl)nc3sccn23)cc(OC)c1OC`, for which the growth is 88%.

On to `COc1ccc([C@H]2c3cc(OC)c(OC)cc3C=C(C=O)C2CO)cc1OC` (stereo not given in full), for which the growth is 104%.

As for `Cc1nn(-c2ccccc2)c(-n2ccnc2)c1/C=N/Nc1nc(-c2ccc(Cl)c(Cl)c2)cs1`, the growth was 43.5%.

As for `Cc1c(C(=O)NCCCc2ccccc2)sc2ncc(-c3ccc(Br)cc3)n12`, the growth was 110%.

`C=CCNc1ccc2c3c(cccc13)C(=O)N(N1C(=O)c3cccc4cccc(c34)C1=O)C2=O`: the growth was 119%.

For the compound `Cc1ccc(-c2cnc3sc(C(=O)NCCc4ccccc4)c(C)n23)cc1`, the growth was 101%.

In the case of `O=c1c2cc(F)ccc2sc2c(N3CCNCC3)nc3ccc(F)cc3c12`, the growth was 45.5%.

As for `O=c1c2cc(F)ccc2sc2c(N3CCNCC3)nc3ccccc3c12`, the growth was 30.3%.

As for `COc1cc2cc(Oc3ccc(NC(=O)Nc4ccc(F)c(C(F)(F)F)c4)cc3)c(C)nc2cc1OCCN1CCOCC1`, the growth was 38.7%.

Regarding `COc1c(C2CC(=O)Nc3c2c(C)nn3-c2nc3ccccc3[nH]2)cc2c(c1OC)OCO2` (stereo not given), the growth was 22.6%.

For the compound `CCc1ccc(Oc2c(-c3ccc(OCc4ccc(Cl)cc4)cc3O)nn(C)c2C(F)(F)F)cc1`, the growth was -22.6% (active).

In the case of `COc1cc2oc(-c3ccc(O)cc3)cc(=O)c2c(O)c1-c1c(OC)cc(O)c2c(=O)cc(-c3ccc(O)cc3)oc12`, the growth is 83.9%.

On to `C=C1CC[C@@]2(C#N)[C@H]3[C@H](CC[C@@H]2C)[C@@H](C)C[C@@H](CC(C)(C)C#N)[C@H]13`, for which the growth is 51.1%.

For `COc1cc(C(=O)c2cc(C)c3[nH]c4ccc(C)cc4c3c2C)cc(OC)c1OC`, the growth is -8.86% (active).

For `Cc1ccc(-c2nc(N3CCN(C(=O)c4ccc(OC(F)(F)F)cc4)CC3)c3ccccc3n2)cc1`, the growth was 63.7%.

Turning to `CCOC(=O)NCCc1ccccc1`, the growth is 110%.

Take `COc1ccc2[nH]c(-c3ccccc3)c(/C=C(\C#N)S(=O)(=O)c3ccccc3)c2c1`: the growth is 57.2%.

For `CCOC(=O)C1=C(N)Oc2c(sc3c(C)cccc23)C1c1ccc(OC)cc1` (stereo not given), the growth is 4.89% (active).

Turning to `CC(C)C(=O)Nc1ccc(-c2nc(-c3cccc(OCCN4CCOCC4)c3)c(-c3ccnc(Br)c3)[nH]2)cc1`, the growth is 54.7%.

For `COc1ccc(-c2cc(-c3ccc(Cl)cc3)c(C#N)c(=O)n2CCCCCC(=O)Nc2ccccc2N)cc1`, the growth is 39.1%.

`COc1ccc(C(=O)N=Nc2c(O)n(C)c3ccccc23)cc1`: the growth is 99.5%.

As for `COC(=O)[C@H](C)NC(=O)NC(=O)NC(=O)CI`, the growth was 128%.

For the compound `CC/C=C\C[C@@H]1C/C=C2/C(=O)C=C[C@H]2C/C=C\CCCC(=O)O1`, the growth is -88.4% (active).

In the case of `COc1cccc(Cc2cc(-c3ccccc3)nn(CC(=O)c3ccccc3)c2=O)c1`, the growth was 52.1%.

`CCS(=O)(=O)c1ncnc2nc[nH]c12`: the growth was 92.8%.

For `CN1CCN(c2ccc(-c3ccc4ncc(C#N)c(Nc5ccc(F)c(Cl)c5)c4c3)cn2)CC1`, the growth was -7.02% (active).

With `NC1=C(c2nn[nH]n2)C(c2ccccc2Cl)c2ccc3ccccc3c2O1` (stereo not given), the growth was 48%.

With `CCCCNC(=O)Oc1ccc(/C(=C(\C)c2ccc(Cl)cc2)c2ccc(OCCN3CCCCC3)cc2)cc1`, the growth is 85.2%.

With `CC1=C(C)C(=O)C(Nc2cccc(C(=O)OC(C)(C)C)c2)=C(Br)C1=O`, the growth was 87.3%.

For the compound `CN1C(=C2C(=O)OC(C)(C)OC2=O)CCC1C(=O)NCc1ccc(Cl)cc1Cl` (stereo not given), the growth was 59.5%.
